For 40 compounds, growth inhibition results are on record in PubChem BioAssay (NCI).

Structures are written as SMILES. About 79,000 compounds went through this panel and 15% of them were active in at least one assay; those are over-represented in the sample as a whole. Unmarked numbers belong to inactive results. Activity calls are given as the source filed them. No stated cut-off is given here; in the data, active means growth inhibition above about 70%; inactive means the rest.

A short description of this assay: NCI Yeast Anticancer Drug Screen. Data for the mlh1 rad18 strain (AID 175). To be noted: S. cerevisiae mlh1 rad18 strain growth inhibition; at 50.0 µM; hits give high values. A digest of the protocol:
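Genetically defined yeast (DNA repair-deficient) exposed to compounds; growth inhibition determined relative to vehicle.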
Consider `c1ccc(B2OCC(C3OB(c4ccccc4)OC4COB(c5ccccc5)OC43)O2)cc1` (stereo not given), for which the growth inhibition was 23.6%.
As for `Cn1c(=O)c(-c2ccccc2)cc2ccccc21`, the figure is -16.6%; as for `CCOC(=O)c1ccc(-c2ccccc2)cc1`, -15.3%; as for `N#Cc1c(N)c(C(=O)O)nn(-c2cccc(C(F)(F)F)c2)c1=O`, -15.9%.
`O/N=C1/CCCCCC1NO` (stereo not given): the growth inhibition is -13.1%.
As for `NCCC1([N+](=O)[O-])CCNCC1`, the figure is 14.6%.
As for `O=C(NCc1ccccc1)C1C2C=CC(C2)C1C(=O)NCc1ccccc1` (stereo not given), the figure is 5.85%.
Then `Nc1ccc[nH]c1=O`, with -12.4%; and `CC(C)(C)c1ccc(OCCCl)c(Cl)c1`, with 6.3%; and `COC(=O)c1cc(C)cc(N(c2ccccc2[N+](=O)[O-])S(=O)(=O)c2ccc(C)cc2)c1C`, with -9%.
As to `Cc1ccc(N=c2cc(-c3ccccc3)oc3ccccc23)cc1`, the growth inhibition is 20.4%.
For `COc1cc(C)c(C(=O)c2ccccc2NS(=O)(=O)c2ccc(C)cc2)cc1OC`, the growth inhibition is 9.1%.
As for `C[n+]1nc([O-])oc1-c1ccccc1`, the figure is 6.3%.
As for `Cn1ncc2c(=O)[nH]c(=S)[nH]c21`, the figure is 3.6%; as for `Cc1ccc(S(=O)(=O)C(Sc2ccccc2)=S=NC(C)(C)C)cc1`, 91.8% (active).
Then `Cc1ccc(NC(=O)CCc2nnc3s/c(=C\c4cccc([N+](=O)[O-])c4)c(=O)n23)cc1`, with 3.3%; and `CCOc1c(N=Nc2ccccc2C)c(-c2ccccc2)nn1C(N)=S`, with 8.25%.
Regarding `C(=N\N1CCN(/N=C/c2ccc3ccccc3n2)CC1)/c1ccc2ccccc2n1`, the growth inhibition was 32.4%.
Consider `NC(=S)c1ccccn1`, for which the growth inhibition is 26.9%.
Then `CC(=O)CCCCCCCCCCCCCC(C)=O`, with -6%; and `CCOC(=O)/C=C/C(=O)O.[Cu+2]`, with 11.9%; and `CCCCCCC1OCCC(C)O1` (stereo not given), with 12.9%.
Then `O=C(O)c1c(Br)c(Br)c(Br)c(Br)c1C(=O)Nc1ccc(Cl)cc1C(F)(F)F`, with 13.3%.
As for `Cc1cc(C)nc(N)n1`, the figure is 10.1%.
Take `C(=NCc1ccccc1)c1ccccc1-c1ccccc1C=NCc1ccccc1`: the growth inhibition was 98.1% (active).
On to `CC(C)CCCC(C)C1CCC2C3CC(=O)C4C=CCCC4(C)C3CCC12C` (stereo not given), for which the growth inhibition was 34%.
In the case of `O=C(CC(=O)C(=O)CC(=O)OCc1ccccc1)OCc1ccccc1`, the growth inhibition was 2.55%.
With `CCOc1c(N=Nc2ccccc2Cl)c(-c2ccccc2)nn1C(N)=S`, the growth inhibition is 15.6%.
As for `Brc1nccs1`, the figure is -27.1%; as for `Cc1ccc(S/C=C/C(=O)Nc2ccccc2)cc1`, 5.6%.
As for `c1ccc2c(c1)ncc1cc3c(cc12)[nH]c1ccccc13`, the figure is 26.6%; as for `Nc1nc(SCc2ccccc2)c2ncn(C3CC(O)C(CO)O3)c2n1` (stereo not given), -6.15%.
With `S=C1SCN(c2ccc3c(c2)OCO3)CN1c1ccc2c(c1)OCO2`, the growth inhibition was -20.1%.
Turning to `C[Si](C)(CNCCN)O[Si](C)(C)CNCCN`, the growth inhibition is 13.3%.
As for `O=C(CCC(CCC(=O)c1ccccc1)[N+](=O)[O-])c1ccccc1`, the figure is 20.5%; as for `Cc1nc(-c2ccccc2)oc1-c1ccccc1`, -4.35%.
As for `Clc1ccc(CSc2ccc3nncc(SCc4ccc(Cl)cc4Cl)c3c2)c(Cl)c1`, the growth inhibition is 17.6%.
Consider `Cc1cc(C)c2c(SCc3ccc(Cl)cc3Cl)nc(N)nc2n1`, for which the growth inhibition is 44.8%.
For the compound `CCCCN1C(=O)c2cc(=O)[nH]c(O)c2C1C` (stereo not given), the growth inhibition was 3.25%.
For `C1=C(c2ccccc2)CC(c2ccc(-c3ccccc3)cc2)=C1`, the growth inhibition was 16.4%.
